Screening data from PubChem BioAssay.
In the library only some 3.1% were active in any assay of this set; here they are far more common.
BoNT F protease = BoNT F light chain protease inhibition. Multiplex microsphere protease cleavage assay, flow cytometry. inhibition, % at 10 µM. 0.22% of 360,000 active. AID 588497; in the data active = inhibition above about 35%, passing the limit was not always enough; inconclusive = no clear call, values can overlap the other calls; also: plate controls were buffer without enzyme for full effect and enzyme alone for no effect
PriA SSB inh = K. pneumoniae PriA-SSBct interaction inhibition; inhibition, % at 33 µM; AID 1272365; AlphaScreen SSBct-PriA binding, biotinylated peptide; 0.6% of 430,000 active; in the data active = inhibition mostly above about 37%, no sharp cut-off; inactive = mostly below about 20%;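 also: plate controls were negative control peptide for no effect and reference peptide for full effect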
Anthrax LF inh2 = inhibitors of Bacillus anthracis lethal factor protease | P15917 | multiplex microsphere protease cleavage assay, LF | inhibition, % at 10 µM | 0.12% of 360,000 active | AID 588501; also: plate controls were buffer without enzyme for full effect and enzyme alone for no effect
Target sequence (P15917 whole entry, looked up): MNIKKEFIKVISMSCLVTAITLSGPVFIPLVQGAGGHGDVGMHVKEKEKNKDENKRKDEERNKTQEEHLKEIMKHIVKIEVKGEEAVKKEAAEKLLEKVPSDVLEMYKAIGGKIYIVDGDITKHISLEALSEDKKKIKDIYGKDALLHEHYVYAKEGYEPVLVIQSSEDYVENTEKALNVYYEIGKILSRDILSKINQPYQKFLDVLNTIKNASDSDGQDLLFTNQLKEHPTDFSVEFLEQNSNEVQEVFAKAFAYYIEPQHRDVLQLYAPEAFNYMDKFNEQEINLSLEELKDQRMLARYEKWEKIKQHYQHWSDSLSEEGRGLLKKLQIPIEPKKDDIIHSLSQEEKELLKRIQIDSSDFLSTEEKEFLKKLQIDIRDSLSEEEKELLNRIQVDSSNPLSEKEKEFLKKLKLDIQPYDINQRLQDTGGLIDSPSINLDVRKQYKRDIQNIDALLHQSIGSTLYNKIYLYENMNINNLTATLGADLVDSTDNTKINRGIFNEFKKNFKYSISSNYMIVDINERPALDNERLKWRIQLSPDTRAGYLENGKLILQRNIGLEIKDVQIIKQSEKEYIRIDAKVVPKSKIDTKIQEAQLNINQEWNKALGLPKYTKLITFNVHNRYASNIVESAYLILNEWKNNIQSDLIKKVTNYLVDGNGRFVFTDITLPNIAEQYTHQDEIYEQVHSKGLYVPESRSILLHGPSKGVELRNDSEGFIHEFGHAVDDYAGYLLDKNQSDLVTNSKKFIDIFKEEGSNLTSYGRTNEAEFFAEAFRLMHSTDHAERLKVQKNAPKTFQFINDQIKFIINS
BoNT-A LC inh2 = BoNT A light chain protease inhibition; AID 588499; 0.17% of 360,000 active; inhibition, % at 10 µM; multiplex microsphere protease substrate cleavage, flow cytometry; also: plate controls were buffer without enzyme for full effect and enzyme alone for no effect
Autofluor counter = compound fluorescence in toxin protease inhibitor counterscreen | compound autofluorescence counterscreen, microsphere flow cytometry; stronger effect = higher value | fluorescence intensity (test concentration not listed) | 3.1% of 360,000 active | AID 624483; in the data active = fluorescence intensity above about 16000; inconclusive = no clear call, values can overlap the other calls
The depositor's hits bear a star; ? = inconclusive; . = not tested or not shown. Rule as the data show it, unless noted: active = inhibition above about 30%; inconclusive = no clear call, values can overlap the other calls; inactive = below that.

SMILES	BoNT F protease	PriA SSB inh	Anthrax LF inh2	BoNT-A LC inh2	Autofluor counter
COc1ccc(NC(=O)Nc2cc(C)ccc2OC(F)F)c(OC)c1	1	0	-6	2	22223*
CC(C)c1nnc(SCC(=O)N2CCN(c3ccccc3)CC2)c2c1cnn2-c1ccccc1	.	1	.	.	.
CCC(=O)Nc1cc(-c2nn(C)c(=O)c3ccccc23)ccc1OC	3	9	0	3	21426*
Nc1c(C(=O)N2CCOCC2)sc(=S)n1-c1ccccc1	-4	-13	1	-5	21197*
COc1ccc2c(C(=O)CN3CCN(c4ccccc4)CC3)c[nH]c2c1	-1	-9	-2	?	24933*
O=C(Nc1cccn(Cc2c(Cl)cccc2Cl)c1=O)c1ccccc1Cl	-5	-7	-6	?	21806*
Cc1ccc(S(=O)(=O)[C@@H](CNC(=O)c2ccc(C(C)(C)C)cc2)c2ccco2)cc1	.	10	.	.	.
CCC(=NCCCN(CC)CC)c1c(O)n(C2CCCCC2)c(=O)[nH]c1=O	-3	0	0	-3	25763*
CC(OC(=O)CNS(=O)(=O)c1ccc2ccccc2c1)C(=O)N(C)c1ccccc1 (stereo not drawn)	1	1	-3	-1	6207
COc1cccc(N2CCN(c3ncccn3)CC2)c1	-15	7	4	0	9764
CCC(C)Sc1cc(-c2nc3ccc(C)cn3c2NCc2ccccc2)ccc1OC (stereo not drawn)	-16	39*	0	-1	3733
COC(=O)C1=C(C)N(Cc2ccc(OC)cc2)C(=O)C1	-3	-27	-6	-2	20549*
O=c1nc2ccccc2c2n1CC(CN1CCN(c3cccc(Cl)c3)CC1)N2 (stereo not drawn)	-6	-7	-2	-7	17652*
CC(C)N1CCC(CNS(=O)(=O)c2ccc3c(c2)CCCC3)CC1	.	-6	.	.	.
Cc1ccc(C(c2nc3ccccc3[nH]2)n2c(-c3ccccc3)nc3ccccc32)cc1 (stereo not drawn)	-9	.	6	0	5351
Cc1ccccc1-n1c(CC2CCN(C(=O)c3scnc3C)CC2)n[nH]c1=O	.	-14	.	.	.
CCOC(=O)Cc1c[nH]c2ccccc12	-4	-12	0	-1	8022
N#Cc1c(N)nc([Se]CC(N)=O)c(C#N)c1-c1ccco1	.	-1	.	.	.
Cc1nn(Cc2cccc(C(=O)N3N=C(C(F)F)CC3(O)C(F)F)c2)c(C)c1[N+](=O)[O-] (stereo not drawn)	-6	12	0	-4	24863*
COc1ccc(NC(=O)N2CCC(c3nc(-c4cccs4)no3)CC2)cc1	6	-2	-4	1	9612
CCc1ccc2c(c1)C(C)(C)C1(/C=C/c3ccco3)NC(=O)CCN21 (stereo not drawn)	.	50*	.	.	.
CN1CCCC1=Nc1ccccc1	-1	.	5	0	3747
CCCSc1nc(NCc2ccco2)c2c3c(sc2n1)COC(C)(C)C3	-8	2	-5	-2	17467*
CCOC(=O)N1CCC(NC(=O)c2cccn3c(=O)c4cc(Br)ccc4nc23)CC1	6	-9	0	3	18434*
COc1cc2c(cc1OC)C(COc1ccc(C(C)C)cc1)N(C(=O)c1ccco1)CC2 (stereo not drawn)	.	-3	.	.	.
SMILES	BoNT F protease	PriA SSB inh	Anthrax LF inh2	BoNT-A LC inh2	Autofluor counter
O=C(Nc1cnn(CC2CCOCC2)c1)c1cccnc1	.	-8	.	.	.
Cc1n[nH]c(C)c1N1C(=O)c2cccc3c(N4CCCCCC4)ccc(c23)C1=O	33	-29	-6	16	20898*
Cc1cc(NC(=O)CSc2nc3ccccc3c(=O)n2CCCC(=O)NCc2ccccc2)n[nH]1	-10	-4	-2	-2	16651*
Cc1cc(N)n(-c2ncnc3sc(C)c(-c4ccc(Cl)cc4)c23)n1	.	-2	.	.	.
Cc1cc(/C=C2/SC(=S)N(c3ccc([N+](=O)[O-])cc3)C2=O)c(C)n1-c1cccnc1	2	18	14	33*	4024
Cc1ccc(Nc2nc(NCC3CCCO3)nc3nccnc23)cc1C (stereo not drawn)	.	4	.	.	.
c1ccc2c(c1)oc1c(Nc3ccc4c(c3)OCO4)ncnc12	-5	5	4	0	2438
Cc1ccc(C2C(C#N)=C(N)N(N(C)C)C3=C2C(=O)CCC3)cc1 (stereo not drawn)	0	-5	-1	0	2186
c1ccc(Cc2nnc3sc(-c4ccccn4)nn23)cc1	6	0	0	?	21625*
O=C(C1CC1)N(Cc1ccco1)c1nc(-c2ccccc2)cs1	-6	-3	-1	-2	23051*
O=C(c1cccs1)c1ccc(CNS(=O)(=O)Cc2ccccc2Cl)s1	.	-15	.	.	.
Cn1cccc1C=NNC(=O)c1cc2ccccc2cc1O	.	43*	.	.	.
CS(=O)(=O)N1CCC[C@H]1C(=O)Nc1nnc(-c2cc3ccccc3o2)o1	.	0	.	.	.
